This is a sample that favours compounds with a hit; in the whole collection about 3.2% have one here.
Mcl-1 Bim block: disrupts Bim peptide binding to human Mcl-1; Q07820; Bead-based flow cytometry, Bim peptide-Mcl-1 binding; inhibition, % at 10 µM; 190,000 compounds, 0.1% hits; in the data active means inhibition above about 40%
Target sequence (Q07820 whole entry, looked up): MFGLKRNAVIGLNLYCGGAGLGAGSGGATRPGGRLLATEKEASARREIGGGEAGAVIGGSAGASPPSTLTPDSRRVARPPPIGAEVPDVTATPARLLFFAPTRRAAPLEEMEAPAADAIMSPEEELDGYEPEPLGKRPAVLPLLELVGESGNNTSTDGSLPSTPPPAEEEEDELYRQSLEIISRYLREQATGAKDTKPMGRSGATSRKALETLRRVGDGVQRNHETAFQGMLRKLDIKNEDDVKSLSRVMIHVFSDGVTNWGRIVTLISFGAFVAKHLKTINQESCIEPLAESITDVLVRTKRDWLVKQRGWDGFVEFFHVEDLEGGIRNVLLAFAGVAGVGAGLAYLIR
Mcl1 Bid PPI: disrupts binding of human Mcl-1 to Bid peptide | AID 1021 | Q07820 | TR-FRET Mcl-1/Bid-Dy647 peptide binding, 1536-well | 220,000 compounds, 0.97% hits | inhibition, % at 21.7 µM;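 active means compounds that cut the binding signal by more than half at the single screening dose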;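 further: His-tagged Mcl-1 with europium anti-His antibody binding Bid BH3 peptide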
NCF1 inh: inhibitors of human p47phox binding. P14598. p47phox/p22phox peptide binding, fluorescence polarization, 2 h. inhibition, % at 24.7 µM. 220,000 compounds, 0.53% hits. AID 1274;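 active means inhibition above about 30%, limit read from the data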
14-3-3 Bad inh: disrupts binding of bovine 14-3-3 zeta to phospho-Bad peptide; TR-FRET 14-3-3zeta/Dy647-pBad peptide displacement, 1 h; inhibition, % at 21.7 µM; 220,000 compounds, 0.71% hits; AID 781;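 active means inhibition above about 70%, limit read from the data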
Target sequence (P63103 whole entry, looked up): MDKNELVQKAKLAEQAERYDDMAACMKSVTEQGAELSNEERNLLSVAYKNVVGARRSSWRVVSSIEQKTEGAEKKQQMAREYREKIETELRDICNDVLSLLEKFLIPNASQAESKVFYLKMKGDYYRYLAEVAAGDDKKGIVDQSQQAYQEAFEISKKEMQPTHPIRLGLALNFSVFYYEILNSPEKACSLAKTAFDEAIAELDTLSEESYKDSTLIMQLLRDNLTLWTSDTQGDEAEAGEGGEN
Mcl1-Noxa inh: Mcl-1/Noxa interaction inhibition. AID 1022. 220,000 compounds, 1.5% hits. TR-FRET Mcl-1/Noxa peptide binding, 2 h. inhibition, % at 21.7 µM;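 active means compounds that cut the protein-peptide binding signal by more than 50% relative to plate controls in a single-dose test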;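 further: His-tagged Mcl-1 with rhodamine Noxa BH3 peptide and terbium anti-His antibody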
Each line names hits and unclear results; the compound was inactive in the other large screens; [ ] = remark or other dose.

C=CCc1c(C)nc(SCCC)[nH]c1=O	Mcl1-Noxa inh 97.9
Cc1ccc(C(=O)N2CCN(c3ccccc3Cl)CC2)cc1[N+](=O)[O-]	none
COCCCNc1ncnc2c1sc1nc(-c3ccco3)c3c(c12)CC(C)(C)OC3	none (no result: Mcl-1 Bim block)
O=C1N(c2ccccc2)C[C@@H]2C[C@@H](c3cc4ccccc4o3)N3CCC[C@@]123	none
CNc1ccc(/C=C(\C#N)c2ccccn2)cc1[N+](=O)[O-]	Mcl1-Noxa inh 64
O=C(O)COc1ccccc1C(Nc1cccnc1)c1cc(Cl)c2cccnc2c1O (centres undefined)	Mcl1 Bid PPI 78, Mcl1-Noxa inh 97
CCOC(=O)/C(C#N)=C/c1ccc(OC(=O)c2ccccn2)cc1	14-3-3 Bad inh 81[fluorescence artefact?]
O=C(CSc1nnc(-c2ccco2)o1)c1ccc[nH]1	Mcl1-Noxa inh 55.7
O=C1/C(=C/Nc2ccc3c(c2)OCO3)CCc2ccccc21	none
Cc1cc(=O)[nH]c2c1c(-c1ccccc1)nn2C	none (no result: Mcl-1 Bim block)
COc1ccc(C(=O)Nc2c(-c3cccs3)c(=O)c3ccccc3n2C)cc1	none (no result: Mcl-1 Bim block)
CCN1CCN(CCNC(=O)c2ccc3c(c2)N(Cc2ccc(F)cc2)C(=O)/C(=C/c2ccccc2)S3)CC1	NCF1 inh 62
COc1ccc(NC(=O)Cn2ncc(Cl)c(Cl)c2=O)cc1S(=O)(=O)N1CCOCC1	Mcl1-Noxa inh 78
O=C(O)CC(NNC(=O)c1ccccc1)C(=O)Nc1cccc([N+](=O)[O-])c1 (centres undefined)	none (no result: Mcl-1 Bim block)
C/C(=N\NC(=O)CSc1nc(C)[nH]c1[N+](=O)[O-])c1ccc(F)cc1	none (no result: Mcl-1 Bim block)
CCN(CC(=O)NCc1cccs1)S(=O)(=O)c1cccc(C(C)=O)c1	none
O=C(Nc1nc(-c2cccc([N+](=O)[O-])c2)cs1)C(c1ccccc1)c1ccccc1	none
COC(=O)c1ccc(/C=N/NC(=O)c2ccccc2Cl)cc1	none
C/C=C\C(=O)Nc1cccc(C2=NOC3(C2)C[C@@H](C(N)=O)N(C(=O)C2(C)CC2)C3)c1 (some centres undefined)	none (no result: Mcl-1 Bim block)
Cc1cc(/C=N/NC(=O)c2cccs2)c(C)n1-c1ccccc1	Mcl1 Bid PPI 87.3
COc1cc(C2C(C#N)=C(N)OC3=C2C(=O)CCC3)c([N+](=O)[O-])cc1OC (centres undefined)	Mcl1-Noxa inh 96.7
Cc1ccc(C(=O)C2C(c3cccs3)NC(=O)NC2(O)C(F)(F)F)cc1 (centres undefined)	Mcl1 Bid PPI 62.8
CCOC(=O)C1=C(C)N(C)C(=O)NC1c1cc2c(cc1[N+](=O)[O-])OCO2 (centres undefined)	Mcl1-Noxa inh 50.9
Oc1ccccc1N1CCN(CC(O)COCc2ccccc2Cl)CC1 (centres undefined)	none
Cc1cccc2sc(NNC(=O)c3cc(-c4cccs4)nc4ccccc34)nc12	none
O=C1C(Cc2c[nH]c3ccccc23)NC(=S)N1C1CCCCC1 (centres undefined)	none
Cn1c(=O)oc2cc(S(=O)(=O)Nc3ccccc3)ccc21	none
COc1cc(C(c2nnnn2C2CCCC2)N2CCN(C)CC2)cc(OC)c1OC (centres undefined)	14-3-3 Bad inh 80
COc1ccc(C(=O)NCCCc2nc3ccccc3n2Cc2ccccc2C)cc1OC	none
CCOC(=O)c1sc(SCC(=O)Nc2ccc(N(C)C)cc2)nc1N	Mcl1-Noxa inh 72.5
Cc1c(NC(=O)COC(=O)c2ccc(Br)o2)c(=O)n(-c2ccccc2)n1C	none
NC1=NC2(CCCCC2)n2c(nc3ccccc32)N1	none
O=C(Nc1cccc(Oc2ccc(C(=O)O)c(C(=O)O)c2)c1)c1ccc(-c2ccccc2)cc1	Mcl1-Noxa inh 80.0 (no result: Mcl-1 Bim block)
COCC1CCCN(Cc2cn(-c3ccccc3)nc2-c2ccc3c(c2)OCO3)C1 (centres undefined)	none
COc1ccccc1NC(=O)CSc1nc2ccccc2cc1Cc1ccccc1	Mcl1 Bid PPI 73
COCCN1Cc2cccc(C(=O)Nc3ccc(S(=O)(=O)N4CCCCCC4)cc3)c2C1=O	none (no result: Mcl-1 Bim block)
COc1cccc(OC)c1OCCN(C)C	14-3-3 Bad inh 85.5
C/C(=N\NC(=O)c1cccnc1)c1cc2ccccc2o1	none
O=C(CSc1nnc(Nc2ccccc2F)s1)NCc1ccco1	none
CCOC(=O)N1CCN(CC(=O)Nc2cc(OCC)ccc2OCC)CC1	Mcl1 Bid PPI 60
Cn1ncc([N+](=O)[O-])c1C(=O)Nc1ccc(-c2nc3ccccc3o2)cc1	none
Nc1c2c(nc3ccccc13)CCCC2	Mcl1-Noxa inh 51
O=C(O)COc1c(-c2ccccc2)oc2ccccc2c1=O	none
NNc1nc(-c2ccccc2)cs1	Mcl1 Bid PPI 83
O=C(CSc1nnc2c(n1)[nH]c1ccccc12)Nc1ccc(N2CCOCC2)cc1	none (no result: Mcl-1 Bim block)
O=C1CC(=O)c2c1cccc2[N+](=O)[O-]	Mcl1-Noxa inh 101.0 (no result: Mcl-1 Bim block)
COc1ccc2c(=O)cc(-c3cccnc3)oc2c1OC	none (no result: Mcl-1 Bim block)
Cc1ccc([N+](=O)[O-])cc1S(=O)(=O)n1ccnc1C	none
Cc1ccc(CN2C(=O)N/C(=C\c3ccc(-c4ccc(C(=O)O)cc4C)o3)C2=O)cc1	Mcl1-Noxa inh 57 (no result: Mcl-1 Bim block)
Oc1c(C=Nc2cccc3cccnc23)sc2ccccc12	none
COc1ccc(Cl)cc1NC(=O)C1CCCO1 (centres undefined)	none
Cn1nc(-c2ccc(Cl)cc2)cc1NC(=O)CCCC(=O)O	none (no result: Mcl-1 Bim block)
COc1ccc(-c2nnc(N)s2)cc1	none
O=C(CSc1nnc2c(n1)[nH]c1ccccc12)Nc1ccc2c(c1)OCO2	Mcl1-Noxa inh 83
CN(c1ccc(F)cc1)S(=O)(=O)c1ccc2[nH]cc(C(=O)O)c(=O)c2c1	Mcl1 Bid PPI 58
O=C(O)CCc1ccc(-c2ccccc2)n1Cc1ccco1	none
Cc1cc(C)c2oc(C(=O)Nc3ccc(S(=O)(=O)Nc4nccs4)cc3)cc(=O)c2c1	Mcl1-Noxa inh 83 (no result: Mcl-1 Bim block)
Cc1c(/C=N/n2cnnc2)c2ccccc2n1C	14-3-3 Bad inh 71[fluorescence artefact?]
COc1ccc(C(=O)Oc2c(CN3CCOCC3)cc(Cl)c3cccnc23)cc1	Mcl1 Bid PPI 54
COc1cc(/C=C(\NC(=O)c2ccccc2)C(=O)N2CC3CC(C2)c2cccc(=O)n2C3)cc(OC)c1OC (centres undefined)	none (no result: Mcl-1 Bim block)
COc1ccc([N+](=O)[O-])cc1N/C(=N/S(=O)(=O)c1ccccc1)c1ccccc1	none
Cc1ccc(/C=C2/NC(=O)N(Cc3ccccc3)C2=O)o1	none
CN1CCN(/N=C/c2ccc(N(c3ccccc3)c3ccccc3)cc2)CC1	NCF1 inh 46
CCOc1ccc(N2CC(O)=C(c3nc4ccccc4c(=O)[nH]3)C2=N)cc1	Mcl1 Bid PPI 57
Cc1c(Cl)cnc(NC(=O)COC(=O)CCS(=O)(=O)c2ccccc2)c1Cl	none
NC(N)=NS(=O)(=O)c1ccc(NC(=S)NC(=O)c2ccc3c(c2)OCO3)cc1	none
c1ccc(-c2nnc(CN3CCN(C(c4ccccc4)c4ccccc4)CC3)o2)cc1	NCF1 inh 159
CCCN1CCCc2cc(CN(CCCN3CCOCC3)C(=O)Nc3ccc(OCC)cc3)ccc21	none
CC(=O)c1ccc(NC(=O)C(Cc2ccccc2)n2cccc2)cc1 (centres undefined)	none (no result: Mcl-1 Bim block)
CCc1ccc(N(C(=O)c2csnn2)C(C(=O)NCc2ccccc2)c2ccco2)cc1 (centres undefined)	14-3-3 Bad inh 95[fluorescence artefact?]

High-throughput results deposited in PubChem BioAssay by several laboratories.
